For 8 molecules, growth results are on record in PubChem BioAssay (NCI).

The panel holds about 83,000 compounds, 20% with a hit somewhere; the sample as a whole holds those more often.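 Growth was measured after 48 h exposure to one concentration of compound in 96-well plates. Values under 10 count as active.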 Unmarked numbers belong to inactive results. Active and inactive are the calls of the source.

Common to all, as to experiment: NCI-60 one-dose screen, 48 h (100 = growth as untreated, 0 = no growth, -100 = all killed)
Settings in all cases: 10 µM unless noted

For experiment [1], the system named is NCI-H23 lung.
In experiment [2] the test system is NCI-H226 lung.
The test system of experiment [3] is NCI-H322M lung.
Experiment [4] relates to HOP-62 NSCLC.
Experiment [5] has as its system NCI-H460 lung.
For experiment [6], the system named is HOP-92 NSCLC.
The test system of experiment [7] is NCI-H522 lung.
Experiment [8] concerns A549/ATCC NSCLC.
Experiment [9] has as its system 786-0 renal.
Experiment [10] deals with COLO 205 colon.
In experiment [11] the test system is DU-145 prostate.
The test system of experiment [12] is K-562 leukemia.
The test system of experiment [13] is MALME-3M melanoma.
Experiment [14] concerns MDA-MB-231 breast.
Experiment [15] relates to RXF 393 renal.
Experiment [16] concerns SF-268 CNS.
Experiment [17] deals with SF-295 CNS.
Experiment [18] deals with SF-539 CNS.
The test system of experiment [19] is UACC-257 melanoma.
Experiment [20] has as its system M14 melanoma.

In the case of `CS(=O)(=O)Nc1cc(-c2ccc3ncnc(Nc4ccc(OCc5ccccn5)c(Cl)c4)c3c2)cnc1Cl`, the growth was -8.13% (active) in [1]; 21.2% in experiment [2]; 9.88% (active) in [3]; 15.3% in experiment [4]; 9.64% (active) in experiment [5]; -6.05% (active) in experiment [6]. For the same molecule, the growth is -18.3% (active) in [7]; 11.8% in [8]; 22.2% in experiment [9]; -90.9% (active) in [10]; 16.5% in experiment [11]; 21.1% in experiment [12]. For the same molecule, the growth was -35.7% (active) in [13]; 2.29% (active) in experiment [14]; -31.4% (active) in [15]; 10.9% in experiment [16]; -2.49% (active) in [17]; -11.7% (active) in [18]. Also, the growth in experiment [19] is 14.3%; in experiment [20], 30%.

Take `CN1C(=O)/C(=C/c2ccc(C(=O)Nc3ncc(Cc4cccc(C(F)(F)F)c4)s3)cc2)SC1=S`: the growth in experiment [1] is 37.5%; in experiment [2], 58%; in [3] it was 69.5%; in experiment [4], 58.5%; in experiment [5], 30.1%; in experiment [6] it was 27.3%. Besides, the growth in experiment [7] is 35.5%; in experiment [8], 47.4%; in [9], 65%; in experiment [10] it was 53%; in experiment [11], 68.5%; in [12] it was 48.2%. Besides, the growth is 32.2% in [13]; 69.1% in experiment [14]; 26.9% in experiment [15]; 59.3% in [16]; 26.4% in experiment [17]; 56.3% in [18]. The growth in experiment [19] is 71.7%; in experiment [20] it was 16.4%.

Consider `FC(F)(F)c1[nH]ncc1-c1nc2ccc3[nH]ncc3c2c2c1CCCC2`, for which the growth in [1] was 7.15% (active); in experiment [2], 10.1%; in experiment [3] it was 3.13% (active); in [4] it was 1.07% (active); in experiment [5], 5.86% (active); in experiment [6] it was 31.2%. Moreover, the growth in experiment [7] is -16.9% (active); in [8] it was 0.818% (active); in experiment [9], -23.8% (active); in [10] it was -8.58% (active); in [11] it was 6.89% (active); in [12], 18.7%. The growth in [13] is 8.51% (active); in experiment [14] it was 14.5%; in experiment [15], -62.9% (active); in experiment [16], 8.87% (active); in [17] it was 24.3%; in experiment [18], -35.1% (active). In addition, the figures for the growth in experiment [19] and in experiment [20] were 17.6% and 12.5%, respectively.

Turning to `CCN(CC)CCOc1ccc2c(-c3ccccc3)c(-c3ccc(OC)cc3)c(=O)oc2c1`, the growth in experiment [1] is 70.3%; in [2], 85.2%; in [3] it was 122%; in experiment [4], 95%; in experiment [5], 57.4%; in experiment [6], 63.9%. Further, the growth in experiment [7] was 66.8%; in [8] it was 70.6%; in [9], 65.9%; in experiment [10] it was -38.8% (active); in experiment [11], 95.6%; in [12], 25%. The growth in [13] was 83%; in experiment [14] it was 67.3%; in experiment [15], 50.9%; in experiment [16] it was 89.8%; in experiment [17], 62.9%; in experiment [18] it was 58.7%. The growth was 18.1% in experiment [19] and -7.02% (active) in [20].

Turning to `CCCC(=O)NC(c1ccc2c(c1)OCO2)c1cc(Cl)c2cccnc2c1O` (stereo not given), the growth is 48.3% in [1]; 50.4% in [2]; 42.1% in [3]; 23.1% in [4]; 22.7% in experiment [5]; 39.4% in [6]. The growth in [7] was 13.8%; in experiment [8], 30.7%; in experiment [9], 32.4%; in experiment [10] it was 11.5%; in [11] it was 53.7%; in experiment [12], 11.4%. The growth in experiment [13] is 42.5%; in experiment [14] it was 34.9%; in experiment [15] it was 59.9%; in [16], 37.7%; in experiment [17], 12.7%; in experiment [18], 18.6%. Also, the results for the growth in experiment [19] and in experiment [20] were 37.8% and 26.3%, respectively.

On to `NC(=O)c1ccccc1OCC(=O)Nc1ccc(Cl)c(Cl)c1`, for which the growth is 104% in [1]; 96.3% in experiment [2]; 96.8% in experiment [3]; 96.8% in experiment [4]; 100% in experiment [5]; 88.7% in [6]. For the same molecule, the growth in experiment [7] is 83.1%; in experiment [8] it was 114%; in [9] it was 109%; in experiment [10], 105%; in experiment [11] it was 114%; in experiment [12] it was 91%. Also, the growth in [13] was 100%; in experiment [14], 96.1%; in experiment [15], 104%; in experiment [16], 107%; in [17], 98.9%; in [18] it was 85.1%. Moreover, the growth in [19] is 112%; in experiment [20], 111%.

Take `C=C1SC(=Nc2ccccc2Cl)N(C(=O)c2sc3ccccc3c2Cl)C1(C)C`: the growth in experiment [1] was 36.7%; in experiment [2], 77.1%; in experiment [3], 65.9%; in experiment [4], 54.8%; in experiment [5], 15.1%; in experiment [6] it was 53.6%. Besides, the growth in experiment [7] was 91.6%; in experiment [8], 43.7%; in experiment [9], 77.8%; in [10] it was -43.8% (active); in [11], 94%; in experiment [12], 20.3%. Further, the growth in [13] was 79.6%; in experiment [14], 50.5%; in [15], 93.8%; in [16], 85.2%; in [17] it was 27%; in [18], 54.3%. For the same molecule, the growth in experiment [19] was 98.4%; in [20], 86.6%.

As for `CN(C)Cc1ccc(NC(=O)c2cncc(C#Cc3cnc(N)c4ncccc34)c2)cc1C(F)(F)F`, the growth in experiment [1] is 42.1%; in [2], 76.7%; in experiment [3] it was 97%; in [4], 79.8%; in experiment [5], 13.3%; in experiment [6], 73.9%. The growth is 94.6% in experiment [7]; -15.4% (active) in [8]; -73.4% (active) in [9]; 44.6% in [10]; 64.1% in experiment [11]; -26.1% (active) in [12]. Moreover, the growth is -6.72% (active) in [13]; -68.6% (active) in experiment [14]; -49.1% (active) in experiment [15]; 55.9% in experiment [16]; 76.4% in experiment [17]; 58.4% in [18]. The growth in experiment [19] is 36.9%; in experiment [20], -54.7% (active).
